Compound activity deposited in PubChem by The Scripps Research Institute Molecular Screening Center.
Most compounds without a hit are left out; they make up all but 3.4% or so of the library.
FBW7 activator = FBW7 E3 ligase activators, primary screen, biochemical, AlphaScreen, human; hit rate 0.13% among 650,000; AlphaScreen FBW7–phospho-cyclin E peptide binding, activator screen; normalized activity (activation), % at 26.1 µM; AID 1259310, 2017; F-box/WD repeat-containing protein 7 (Homo sapiens), Q969H0; in the data active = normalized activity above about 1.9%;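 also: purified mutant Fbw7 with reduced substrate affinity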
TEAD-YAP inh = TEAD-YAP interaction inhibition, primary screen, TEAD-YAP interaction inhibitor project, luminescence, HEK-TIYL cells | inhibition, % at 9.12 µM | AID 1259422, 2018 | hit rate 1.4% among 640,000 | TEAD-Gal4/YAP UAS-luciferase luminescence; in the data active = inhibition above about 32%
GPR151 ag = activators of human GPR151, primary screen, cell-based, PathHunter beta-arrestin, luminescence | G-protein coupled receptor 151 (Homo sapiens), Q8TDV0 | PathHunter beta-arrestin GPR151 cells | activation, % at 11.2 µM | hit rate 1% among 650,000 | AID 1508602, 2020; in the data active = activation above about 4.9%
MITF primary = MITF inhibitors, primary screen, biochemical, AlphaScreen, human; Microphthalmia-associated transcription factor (Homo sapiens), O75030; AlphaScreen MITF homodimerization, bead proximity signal; inhibition, % at 2.6 µM; hit rate 0.91% among 650,000; in the data active = inhibition above about 50%
GPR151 conf act = GPR151 activators, triplicate retest, confirmation, cell-based, PathHunter beta-arrestin, luminescence | GPR151 PathHunter beta-arrestin cells, 90 min; % of EA-reagent control over plate median | shares compounds with GPR151 ag | AID 1508609, 2020 | activation, % at 11.2 µM | 6,700 tested, under 10 active;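 active = mean percent activation across replicates above the confirmation screen cutoff of 4.91%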
GPR119 counter = GPR119 activators in beta-arrestin cells, counter-screen for GPR151 activator project, cell-based, PathHunter beta-arrestin, luminescence, triplicate; shares compounds with GPR151 ag; 90 min; 0 = compound-well median, 100 = enzyme-acceptor control; activation, % at 11.2 µM; hit rate 0.3% among 6,700;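 active = mean percent activation in the counterscreen above 29.09%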;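 also: counterscreen on off-target GPR119 to flag nonselective hits from the GPR151 activator screen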
Target sequence (Q8TDV5 whole entry, looked up): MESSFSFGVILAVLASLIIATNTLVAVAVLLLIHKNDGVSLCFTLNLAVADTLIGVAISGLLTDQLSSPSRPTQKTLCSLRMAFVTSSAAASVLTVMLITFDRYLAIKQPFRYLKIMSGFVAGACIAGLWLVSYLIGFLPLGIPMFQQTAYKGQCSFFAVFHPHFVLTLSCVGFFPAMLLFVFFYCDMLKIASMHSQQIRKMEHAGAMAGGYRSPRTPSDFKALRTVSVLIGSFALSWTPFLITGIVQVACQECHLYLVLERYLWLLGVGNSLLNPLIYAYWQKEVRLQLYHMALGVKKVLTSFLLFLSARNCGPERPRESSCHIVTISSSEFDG
Hits are given with their value; 0 = inactive; - = not tested or not shown.

SMILES	FBW7 activator	TEAD-YAP inh	GPR151 ag	MITF primary	GPR151 conf act	GPR119 counter
COc1ccccc1/C=N/NC(=O)c1ccccc1O	0	0	7.1	0	0	0
Clc1ccc(-c2nc3c4c5c(sc4ncn3n2)CCCCC5)c(Cl)c1	0	0	0	0	-	-
N#Cc1c(-c2ccccc2)cc(-c2ccccc2)nc1SCC1COc2ccccc2O1 (centres undefined)	0	0	0	0	-	-
O=C1c2cccc([N+](=O)[O-])c2C(=O)N1C1CCCCCCC1	0	0	0	0	-	-
COc1ccc([N+](=O)[O-])cc1C1=N/C(=C/c2cccc(OC)c2OC)C(=O)O1	0	0	0	0	-	-
CC(C)NC(=O)CN1C(=O)COc2ccc(C(C)(C)C)cc21	0	0	5.8	0	0	0
Cc1ccc(S(=O)(=O)c2cnc(C)nc2-c2ccncc2)cc1	0	0	0	0	-	-
O=C(COc1ccc(Cl)cc1)NCC(c1ccco1)N1CCOCC1 (centres undefined)	0	0	6.2	0	0	0
Cc1cc(Cl)nc(Cl)c1C(=O)N1CCCCC1	0	0	0	0	-	-
S=C1NC2(CCCCC2)NN1c1ccccc1	0	0	6.6	0	0	0
COc1cccc(-c2cc(C(=O)NCCCn3ccnc3)c3ccccc3n2)c1	0	0	7.2	0	0	0
CCOC(=O)N1CCN(C(=O)Cn2nnnc2CN(C)C(C)C)CC1	0	0	5.2	0	0	0
O=C(NCCN1CCOCC1)c1ccc2nc(N3CCN(Cc4ccc5c(c4)OCO5)CC3)sc2c1	0	0	6.8	0	0	0
NC(=O)CN1CCN(S(=O)(=O)c2ccc(C(F)(F)F)cc2)CC1	0	0	0	0	-	-
O=C1CC(c2ccccc2[N+](=O)[O-])c2ccc3c(O)cccc3c2N1 (centres undefined)	0	0	5.3	0	0	0
O=C(CN1C(=O)CCC1=O)Nc1ccc(Cl)c(C(F)(F)F)c1	0	0	6.6	0	0	0
COc1ccc(/C=C2/NC(=O)N(c3cccc(Cl)c3)C2=O)c(OC)c1	0	0	5.7	0	0	0
Nc1nc(Nc2ccccc2)cc(-c2cccs2)n1	0	0	6.2	0	0	0
CC(Nc1nc(CN(C)C2CCOCC2)nc2ccccc12)c1ccc(F)cc1 (centres undefined)	0	0	7.7	0	0	0
Cc1ncc(CO)c(/C=N/NC(=O)c2ccccc2F)c1O	0	0	0	0	-	-
COc1cc(/C=C2/C(=O)N(c3ccc(I)cc3)N=C2C)ccc1O	0	0	5.4	0	0	0
COc1ccccc1NC1=C(Cl)C(=O)N(c2ccc(C)cc2)C1=O	0	0	0	0	-	-
COc1ccc(-c2cn3cccnc3n2)cc1NC(=O)CC(C)(C)C	0	0	0	0	-	-
CC1CC(Nc2ccccc2)c2ccccc2N1C(=O)COc1ccc(F)cc1 (centres undefined)	0	0	0	0	-	-
O=C(c1cccc([N+](=O)[O-])c1)n1c(=O)oc2cc(Br)ccc21	0	0	0	0	-	-
SMILES	FBW7 activator	TEAD-YAP inh	GPR151 ag	MITF primary	GPR151 conf act	GPR119 counter
CCCNS(=O)(=O)c1ccc(F)c(C(=O)Nc2cc(Cl)ccc2OC)c1	0	0	5.8	0	0	0
Cc1ccccc1Cn1c(SCc2ccc(F)cc2)nc2c1c(=O)n(C)c(=O)n2C	0	0	0	0	-	-
CN1C(=O)c2ccc(S(=O)(=O)c3ccc(C(=O)O)cc3)cc2C1=O	0	0	5.5	0	0	0
COc1ccccc1-c1nnc(NC(=O)c2ccc([N+](=O)[O-])s2)o1	0	0	15	0	0	0
O=C1NC(c2cccc([N+](=O)[O-])c2)c2c(-c3ccccc3)n[nH]c21 (centres undefined)	0	0	0	0	-	-
CCOC(=O)c1sc(NC(=O)C(C)Sc2nnc(CNC(=O)c3ccco3)n2-c2cccc(Cl)c2)c(C(=O)OCC)c1C (centres undefined)	0	0	0	0	-	-
COc1ccc(C(=O)N2CCN(S(=O)(=O)c3ccc(C)cc3)CC2)cc1OC	0	0	0	0	-	-
Nc1nnnn1/N=C\C=C\c1ccccc1	0	0	9.2	0	0	0
O=C(O)CNc1c2ccccc2nc2ccccc12	0	0	0	0	-	-
CC1CC(C)CN(C(=O)c2ccc(N3CC4CC(C3)c3cccc(=O)n3C4)c(NC(=O)c3ccc(F)cc3)c2)C1 (centres undefined)	0	0	6.3	0	0	0
O=C(Nc1ccccc1)c1ccc2nc(NC(=O)C3CCCCC3)sc2c1	0	0	0	0	-	-
O=C1Nc2ccccc2NC(=O)C2C3c4ccccc4C(c4ccccc43)C12 (centres undefined)	0	0	0	0	-	-
Nc1c(C(=O)O)[nH]c(=O)[nH]c1=O	0	0	5.1	0	0	0
CC(C)(c1ccc(O)cc1)c1ccc(O)cc1	0	0	0	0	-	-
CCN(CC)CCNCC(=O)N1CCCc2ccccc21	0	0	8.3	0	0	0
COc1ccc(-c2ncc(C(=O)Nc3cc(OC)c(OC)c(OC)c3)s2)cc1	0	0	0	0	-	-
O=C(NCc1cccnc1)c1cnc(NC2CCN(Cc3ccccc3)CC2)s1	0	0	0	0	-	-
COc1ccc(OC)c(/C=C2\NC(=O)N(Cc3ccc(Cl)cc3)C2=O)c1	0	0	7.9	0	0	0
COc1ccccc1N1C(=O)NC2CC1(C)Oc1ccc(Br)cc12 (centres undefined)	0	0	0	0	-	-
c1ccc2c(c1)OC[C@@H](c1nc3ccc(-c4ccncc4)cc3[nH]1)O2	0	0	0	0	-	-
c1ccc(CN2CCC(Nc3nc(Nc4ccccc4)nc4c3ncn4-c3ccsc3)CC2)cc1	0	0	0	0	-	-
c1ccc(-c2ccc3cnc(Nc4ccc(-n5cnc(N6CCOCC6)n5)cc4)nc3c2)cc1	0	0	0	0	-	-
COC(=O)c1ccc(C2Oc3c(OC)cccc3C3CC(c4ccc(OC)cc4)=NN32)cc1 (centres undefined)	0	0	0	0	-	-
Cc1nc2c(nnn2Cc2ccccc2)c(=O)n1Cc1ccccc1	0	0	10	0	0	0
COc1ccc2c(c1)CC(C(=O)Nc1ccc(-c3ccnc(N)n3)cc1)CO2 (centres undefined)	14	0	5.2	0	0	0
C[N+](C)(C)C/C=C1/COCO1	0	0	13.5	0	0	0
O=C(CN1C(=O)COc2ccccc21)Nc1cccc(F)c1	0	0	5.2	0	0	0
